This is part of a sample that, as a whole, favours compounds with a hit. Of some 83,000 tested, about 20% had one in any assay.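 Note: values are percent growth. 100 is the growth of untreated cells, values between 100 and 0 indicate rising inhibition; between -100 and 0 indicates cell death.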 Values without a mark were called inactive. The source made the active and inactive calls. Rule for the calls: active = growth percent below 10; inactive = the rest.

Some test systems named below: HCT-15 colon; HT29 colon; SNB-75 CNS; SNB-19 CNS; U251 CNS; PC-3 prostate; SK-MEL-5 melanoma; UACC-62 melanoma; LOX IMVI melanoma; SK-MEL-28 melanoma; SK-MEL-2 melanoma; EKVX NSCLC; SN12C renal; UO-31 renal; TK-10 renal; ACHN renal; CAKI-1 renal; A498 renal; CCRF-CEM leukemia; MOLT-4 leukemia.
Common to all, as to assay: NCI-60 one-dose screen, 48 h (100 = growth as untreated, 0 = no growth, -100 = all killed)
Settings in all cases: 10 µM unless noted

Consider `COc1cc(NCCN(CC(C)C)C2CCCC2)c2ncccc2c1`, for which the growth in the test with HCT-15 colon is 73.8%; in the test on HT29 colon, 71.8%; with SNB-75 CNS, 89.4%; in the test with SNB-19 CNS, 97.6%; in the test with U251 CNS, 94.1%; in the test with PC-3 prostate it was 85.2%. The growth in the test on SK-MEL-5 melanoma was 97.2%; with UACC-62 melanoma, 92.8%; in the test with LOX IMVI melanoma, 89.8%; in the test with SK-MEL-28 melanoma, 101%; in the test with SK-MEL-2 melanoma it was 89.2%; in the test on EKVX NSCLC, 95.2%. Also, the growth was 93.1% in the test with SN12C renal; 83.7% with UO-31 renal; 109% with TK-10 renal; 82.2% in the test on ACHN renal; 97.1% in the test with CAKI-1 renal; 75% in the test on A498 renal. Besides, the growth in the test on CCRF-CEM leukemia was 121%.

Consider `FC(F)(F)c1cccc(Oc2ccc(Nc3ncnc4ccc(OCCCN5CCOCC5)cc34)cc2Cl)c1`, for which the growth in the test with HCT-15 colon was -40.4% (active); with HT29 colon, 5% (active); in the test on SNB-75 CNS, 75.2%; with SNB-19 CNS it was 61.1%; with U251 CNS, 40.3%; in the test on PC-3 prostate, 49.1%. Besides, the growth with SK-MEL-5 melanoma is 59.2%; in the test with UACC-62 melanoma it was 76.1%; with LOX IMVI melanoma, -36% (active); with SK-MEL-28 melanoma it was 21.3%; in the test with SK-MEL-2 melanoma it was 82.7%; with EKVX NSCLC, 32.7%. Besides, the growth in the test on SN12C renal is 39.6%; with UO-31 renal, 21.6%; in the test on TK-10 renal, 46%; in the test on ACHN renal, 23.9%; in the test with CAKI-1 renal, 35.6%; with A498 renal, 63.1%. In addition, the growth in the test with CCRF-CEM leukemia is -16.4% (active).

Regarding `CN1CCN(Cc2ccc(NC(=O)c3cncc(C#Cc4cnccc4C(F)(F)F)c3)cc2C(F)(F)F)CC1`, the growth in the test with HCT-15 colon is 70.2%; in the test with HT29 colon, 23.5%; in the test with SNB-75 CNS, 89%; in the test on SNB-19 CNS it was 103%; with U251 CNS it was 78.4%; with PC-3 prostate, 80.4%. The growth in the test on SK-MEL-5 melanoma was 75.1%; with UACC-62 melanoma it was 89.9%; with LOX IMVI melanoma it was 20.9%; with SK-MEL-28 melanoma, 56.6%; in the test on SK-MEL-2 melanoma, 73.4%; with EKVX NSCLC, 87.6%. Besides, the growth in the test on SN12C renal is 75.7%; with UO-31 renal, 67.2%; with TK-10 renal, 109%; in the test on ACHN renal, 75.8%; in the test on CAKI-1 renal, 93.8%; in the test with A498 renal it was 78.4%. The values for the growth in the test on CCRF-CEM leukemia and in the test on MOLT-4 leukemia were 82.9% and 45.7%, respectively.

On to `COc1cc(NCC(O)CN(CC(C)C)C2CCCC2)c2ncccc2c1` (stereo unspecified), for which the growth is 84.2% with HCT-15 colon; 78.3% in the test with HT29 colon; 103% with SNB-75 CNS; 101% in the test with SNB-19 CNS; 79.9% with U251 CNS; 68.8% in the test with PC-3 prostate. Besides, the growth with SK-MEL-5 melanoma is 93.1%; in the test on UACC-62 melanoma, 98.9%; with LOX IMVI melanoma, 82.7%; with SK-MEL-28 melanoma, 103%; in the test on SK-MEL-2 melanoma it was 98.3%; in the test with EKVX NSCLC, 83.2%. The growth was 86.4% in the test with SN12C renal; 71.7% with UO-31 renal; 110% in the test with TK-10 renal; 80.2% in the test with ACHN renal; 94.6% with CAKI-1 renal; 71.5% in the test with A498 renal. Moreover, the growth with CCRF-CEM leukemia is 114%.

As for `COc1ccc(C(=O)c2cc3c(N)c(C(=O)Nc4ccc(Cl)cc4)sc3nc2C)cc1`, the growth was 55.9% in the test on HCT-15 colon; 54.2% with HT29 colon; 4.28% (active) in the test with SNB-75 CNS; 67% with SNB-19 CNS; 61.7% with U251 CNS; 78.7% in the test on PC-3 prostate. In addition, the growth was 85.2% in the test on SK-MEL-5 melanoma; 78.6% with UACC-62 melanoma; 82.6% with LOX IMVI melanoma; 82.6% with SK-MEL-28 melanoma; 68.5% in the test with SK-MEL-2 melanoma; 86.1% in the test on EKVX NSCLC. Further, the growth in the test with SN12C renal is 89.9%; in the test on UO-31 renal, 79%; in the test with TK-10 renal, 82%; in the test with ACHN renal, 74.7%; with CAKI-1 renal it was 66.3%; with A498 renal, 59.9%. For the same compound, the growth was 73.9% in the test with CCRF-CEM leukemia and 82.6% in the test with MOLT-4 leukemia.

In the case of `COc1ccc(C(=O)c2cc3c(N)c(C(=O)Nc4cccc5ccccc45)sc3nc2C)cc1`, the growth is 18.9% in the test with HCT-15 colon; -68.5% (active) with HT29 colon; -11.3% (active) in the test with SNB-75 CNS; 30.4% with SNB-19 CNS; 10.5% with U251 CNS; 24.5% in the test on PC-3 prostate. Besides, the growth was -12.3% (active) in the test on SK-MEL-5 melanoma; 31.8% in the test on UACC-62 melanoma; 23.7% in the test with LOX IMVI melanoma; 59.3% with SK-MEL-28 melanoma; 37.4% in the test with SK-MEL-2 melanoma; 36% in the test with EKVX NSCLC. Also, the growth with SN12C renal was 22.5%; in the test with UO-31 renal, 36.3%; in the test on TK-10 renal, 60.5%; in the test with ACHN renal it was 30.5%; in the test on CAKI-1 renal it was 20.9%; with A498 renal it was -7.9% (active). Besides, the growth in the test on CCRF-CEM leukemia is 8.02% (active); with MOLT-4 leukemia it was 13.8%.

On to `O=C(NCCc1ccccn1)OCc1nc2nc(Cl)nc(N3CCOCC3)c2[nH]1`, for which the growth in the test on HCT-15 colon was -27.2% (active); in the test on HT29 colon, -28.9% (active); with SNB-75 CNS it was 2.59% (active); in the test on SNB-19 CNS, 37.2%; with U251 CNS, 16.3%; with PC-3 prostate it was 22.7%. For the same compound, the growth is -10.8% (active) with SK-MEL-5 melanoma; 24.6% with UACC-62 melanoma; -49.9% (active) in the test on LOX IMVI melanoma; 41.9% with SK-MEL-28 melanoma; -16% (active) in the test on SK-MEL-2 melanoma; 72.4% in the test on EKVX NSCLC. In addition, the growth was 28.6% with SN12C renal; 31.8% in the test on UO-31 renal; -29.4% (active) in the test with TK-10 renal; -94.9% (active) in the test with ACHN renal; 7.47% (active) with CAKI-1 renal; -9.02% (active) in the test on A498 renal. The growth is 0.909% (active) with CCRF-CEM leukemia and 4.05% (active) with MOLT-4 leukemia.

With `O=C(Nc1cccc(Cl)c1)Oc1c(Br)c(Br)c(Br)c(Br)c1Br`, the growth is 98.2% in the test with HCT-15 colon; 91.8% in the test with HT29 colon; 90% in the test on SNB-75 CNS; 101% in the test on SNB-19 CNS; 91.9% in the test on U251 CNS; 59.5% in the test with PC-3 prostate. The growth with SK-MEL-5 melanoma was 75.2%; with UACC-62 melanoma, 82.1%; with LOX IMVI melanoma it was 88.6%; in the test on SK-MEL-28 melanoma, 93.1%; in the test with SK-MEL-2 melanoma it was 79%; with EKVX NSCLC, 92.1%. Also, the growth in the test on SN12C renal was 92.7%; with UO-31 renal, 74.9%; in the test on TK-10 renal it was 99.9%; in the test on ACHN renal, 104%; with CAKI-1 renal it was 90.5%; with A498 renal, 78.3%. For the same compound, the growth in the test with CCRF-CEM leukemia was 87.9%.
